# About 83,000 compounds went through this panel and 20% of them were active in at least one assay; those are over-represented in the sample as a whole.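 In brief: 96-well plates, 48 h treatment, single concentration, percent growth endpoint.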 Unmarked numbers belong to inactive results. Active and inactive are the calls of the source. The calls were made as follows: active = growth percent below 10; inactive = the rest.
# Test system: MDA-MB-468 breast
# Test: NCI-60 one-dose screen, 48 h (100 = growth as untreated, 0 = no growth, -100 = all killed)
# Conditions: 10 µM unless noted
row,Compound,growth
1,C=C(C)[C@@H]1CC[C@]2(C(=O)O)CC[C@]3(C)[C@H](CC[C@@H]4[C@@]5(C)C[C@@H](CC#Cc6ccc(C(C)=O)s6)[C@H](O)C(C)(C)[C@@H]5CC[C@]43C)[C@@H]12,63.4%
2,C[n+]1c2ccccc2c(NC2CCNCC2)c2[nH]c3ccccc3c21,-72.5% (active)
3,C#CC(=O)Nc1cccc2c1cc(C)n2-c1nc2c(c(NCc3ccccc3)n1)CCCC2,-63.3% (active)
4,Cc1ccc(-n2nc(C(C)(C)C)cc2NC(=O)NCc2cc(F)ccc2Oc2ccc3c(cnn3CCO)c2)cc1,23.5%
5,C=CCN(CC#N)CC=C,101%
6,COc1cccc(Nc2nccc(Nc3ccc4[nH]ncc4c3)n2)c1,-45.5% (active)
7,C=C(C)[C@@H]1CC[C@]2(COCCCNCCCN)CC[C@]3(C)[C@H](CC[C@@H]4[C@@]5(C)CC[C@H](O)C(C)(C)[C@@H]5CC[C@]43C)[C@@H]12,-81.6% (active)
8,COc1cc(OC)c2sc(-c3ccc(-n4cncc4-c4ccc(OC)c(OC)c4)cc3)nc2c1,31%
9,[O-][n+]1c(Cl)cc(Cl)c2ccccc21,123%
10,C#C[C@]1(O)CC[C@H]2[C@@H]3CC=C4c5sc(N6CCN(C)CC6)nc5CC[C@]4(C)[C@H]3CC[C@@]21C,47.6%
11,NNC(=O)c1nc(N)n(-c2ccc(S(N)(=O)=O)cc2)n1,108%
12,O=C(NC1CCCCC1)c1ccc(Nc2ncnc3c2cnn3-c2ccccc2)cc1,76.1%
13,CCCCCCCCCCC(C(O)c1ccccc1)N1CCCCC1 (stereo not given),-21.9% (active)
14,COC12C=C/C(=C(/C(=O)OCc3ccccn3)C(=O)CCCCCCCCC3(OC)C=C/C(=C(/C(=O)OCc4ccccn4)C(=O)CCCCCCCC1)O3)O2,-32.5% (active)
15,COc1ccccc1S(=O)(=O)Nc1ccc2c3c(cc(-c4cnn(C5CC5)c4)nc13)C(=O)N2C,50.9%
16,C[C@]12CCc3nc(Nc4ccccc4)sc3C1=CC[C@@H]1[C@@H]2CC[C@]2(C)/C(=N/NC(N)=S)CC[C@@H]12,14.9%
17,O=C1Nc2c(ccc(Cl)c2Cl)/C1=C/c1ccc([N+](=O)[O-])cc1,103%
18,CCCCOc1c(N)cccc1C(=O)OCCN(CC)CC,112%
19,COc1ccc(N=C(c2ccccc2)C2C(=O)c3ccccc3C2=O)cc1,72.5%
20,Cn1cc(C(=O)c2nc(-c3c[nH]c4ccc(Br)cc34)no2)c2cc(F)ccc21,108%

row,Compound,growth
1,CCOc1nc(-c2ccco2)n2nc(-c3ccco3)cc2n1,-5.05% (active)
2,CCC1(C(C)C)NC(=O)NC1=O (stereo not given),98.5%
3,CC(=O)N(CC(O)CO)c1c(I)c(C(=O)NCCO)c(I)c(C(=O)NCC(O)CO)c1I (stereo not given),110%
4,COc1cc(-c2nc3ccc(C)cc3[nH]2)ccc1OCC(=O)N=Nc1c(O)[nH]c2ccc(Cl)cc12,-48.7% (active)
5,CN(C)S(=O)(=O)Oc1ccc(-c2sc3cc(OS(=O)(=O)N(C)C)ccc3c2C(=O)c2ccc(OCCN3CCCCC3)cc2)cc1,61.7%
6,C=CC(C)(O)CC/C=C(\CO)C(=O)OC1C(C)OC(O[C@](C)(C=C)CC/C=C(\CO)C(=O)O[C@H]2C[C@@]3(C(=O)OC4OC(CO)C(O)C(O)C4OC4OC(C)C(OC5OC(CO)C(O)C5O)C(OC5OC(CO)C(O)C(O)C5O)C4O)C(CC2(C)C)C2=CCC4[C@@]5(C)CC[C@H](OC6OC(COC7OC(C)C(O)C(O)C7OC7OCC(O)C(O)C7O)C(O)C(O)C6NC(C)=O)C(C)(C)C5CC[C@@]4(C)[C@]2(C)C[C@H]3O)C(O)C1O (stereo not given in full),19.9%
7,C/C(O)=C(/C=N\C(=S)Nc1ccc(S(=O)(=O)Nc2nccs2)cc1)C(=O)Nc1ccccc1C,82%
8,N#C/C(=C\c1ccc(-c2ccc(F)cc2)o1)c1nc(-c2ccco2)cs1,-47.2% (active)
9,COc1ccc(C(=O)c2cc3c(N)c(C(=O)Nc4ccc(C)cc4)sc3nc2C)cc1,-16.8% (active)
10,C=C(C)[C@@H]1CC[C@]2(c3ncc(C)o3)CC[C@]3(C)[C@H](CC[C@@H]4[C@@](C)(CCC#N)[C@H](C(=C)C)CC[C@]43C)[C@@H]12,-63% [100 µM] (active)
11,CCOc1cc2ncc(C#N)c(Nc3ccc(F)c(Cl)c3)c2cc1NC(=O)/C=C/CN(C)C,-43.9% (active)
12,O=C1Nc2ccc(Cl)cc2/C1=C\c1c(-c2ccc(Cl)cc2)nc2sc(C3CC3)nn12,66.4%
13,O=c1oc2ccccc2cc1-c1nn(-c2ccccc2)cc1/C=N/Nc1nc(-c2ccccc2)c(N=Nc2ccccc2)s1,48.5%
14,CN1CCN(C(=O)/C=C/c2ccc([N+](=O)[O-])o2)CC1,77.4%
15,C#C[C@]1(O)CC[C@H]2[C@@H]3CC=C4c5sc(NCc6ccccc6)nc5CC[C@]4(C)[C@H]3CC[C@@]21C,45.4%
16,COc1cc(-c2nc3ccc(C)cc3[nH]2)ccc1OCc1nnc(-c2ccc(CC(C)C)cc2)o1,116%
17,COc1cccc(N2CCN(C3=C(Cl)C(=O)c4ncccc4C3=O)CC2)c1,-63.6% (active)
18,O=C(Nc1ccc(Br)cc1F)c1cc(F)ccc1O,-0.885% (active)
19,CCOC(=O)c1sc2ncnc(Nc3ccc(NC(=O)Nc4ccc(Cl)cc4)cc3)c2c1C,68.9%
20,C=CCn1c(SCC(=O)Nc2ccc(C(=O)/C=C/c3ccc(Cl)cc3)cc2)nnc1-c1c[nH]c2ccccc12,62.2%

# Source: PubChem BioAssay (NCI)
